Compounds with a hit are over-represented: about 10% of the library has one in this group of screens.
GPT2 inhibitor – blocks human glutamate pyruvate transaminase 2. Q8TD30. Recombinant GPT2, coupled pyruvate oxidase/HRP Amplex Red fluorescence. Potency, µM (series often up to 57.7 µM), usual class: inhibitors. actives 0.25% (n = 100,000). AID 1671188; note: nearly all actives have a fitted effect of over 60% in size
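Fluorescence of coupled pyruvate oxidase/HRP/Amplex Red system (50uM Amplex, 30 min, dark) reports pyruvate formed by GPT2. Enzyme reaction: 10ng/uL GPT2, 2mM L-alanine, 250uM a-KG, 30 min room temperature, pH 7.5; 50uM AOA control.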
NIH3T3 tox – kills NIH 3T3 cells | NIH 3T3 viability, CellTiter-Glo ATP luminescence, 48-72 h | Potency, µM (top dose mostly 96.7 µM), usual class: inhibitors | actives 4.3% (n = 94,000); note: nearly all actives have a fitted effect of over 55% in size
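Viability of NIH 3T3 cells after 48 or 72 hr compound treatment at 37 °C was assessed by CellTiter-Glo, with luminescence imaged following a 10 min room-temperature step.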
NPR1 antag – antagonists of human natriuretic peptide receptor Npr1; actives 1.6% (n = 76,000); HEK293 hNpr1 GloSensor cGMP, ANP-stimulated luminescence; Potency, µM (top dose mostly 46.3 µM), usual class: inhibitors; AID 1347048; P16066; calls by dose curve; note: nearly all actives have a fitted effect of over 60% in size
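Compound pre-incubated 30 min at room temperature on GloSensor-loaded HEK293 cells stably carrying hNpr1 and the pGS-40F cGMP biosensor. Stimulation uses hNppA at 0.1 nM final; luminescence is taken at baseline and 20 min post-agonist.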
FLuc inh-1 – inhibitors of firefly (Photinus pyralis) luciferase | purified P. pyralis luciferase, luminescence, biochemical | actives 2.5% (n = 76,000) | Potency, µM (series often up to 115 µM), usual class: inhibitors | AID 1347043 | P08659; note: nearly all actives have a fitted effect of over 65% in size
Target sequence (P08659 whole entry, looked up): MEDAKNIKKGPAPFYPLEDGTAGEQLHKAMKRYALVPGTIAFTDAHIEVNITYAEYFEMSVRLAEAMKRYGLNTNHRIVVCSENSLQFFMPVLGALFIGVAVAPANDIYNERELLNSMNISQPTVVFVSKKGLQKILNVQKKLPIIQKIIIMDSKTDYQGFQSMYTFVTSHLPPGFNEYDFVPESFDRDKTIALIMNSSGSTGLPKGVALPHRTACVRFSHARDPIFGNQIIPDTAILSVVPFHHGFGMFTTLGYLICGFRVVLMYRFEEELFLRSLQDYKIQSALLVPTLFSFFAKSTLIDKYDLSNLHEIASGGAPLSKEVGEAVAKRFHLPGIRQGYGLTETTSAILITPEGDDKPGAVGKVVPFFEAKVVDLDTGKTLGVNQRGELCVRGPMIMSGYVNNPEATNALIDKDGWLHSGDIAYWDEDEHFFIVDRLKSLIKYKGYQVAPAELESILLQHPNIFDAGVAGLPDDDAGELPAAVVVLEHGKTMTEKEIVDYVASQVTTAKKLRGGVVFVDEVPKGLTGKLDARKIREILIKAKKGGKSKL
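Luminescence read by CCD imager after adding enzyme (10nM final) to wells holding compound, titrated in qHTS. Substrates 10uM each D-luciferin and ATP; buffer 50mM Tris acetate pH 7.5, 10mM Mg acetate, Tween-20, BSA.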
HEK cytotox – cytotoxic compounds in HEK 293 cells; HEK 293 viability, ATP luminescence (CellTiter-Glo), 48-72 h; Potency, µM (doses to about 115 µM), usual class: inhibitors; actives 6.6% (n = 94,000); AID 1345083; note: nearly all actives have a fitted effect of over 60% in size
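Cells seeded first (HEK 293, 250 cells/well), then compound added by pintool. Incubation ran 48 or 72 hr at 37 degree Celsius. CellTiter-Glo was added and luminescence imaged after 10 min at room temperature.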
FLuc SDR -ATP – firefly luciferase binding stabilization, ATP absent. actives 7.8% (n = 1,300). Potency, µM (series often up to 32.7 µM), actives largely listed as activators. shares compounds with FLuc inh-1. Purified FLuc-C-HiBiT, Nano-Glo HiBiT luminescence, no ATP; note: nearly all actives have a fitted effect of over 55% in size
FLuc SDR ATP – firefly luciferase binding stabilization, ATP added; purified FLuc-C-HiBiT + ATP, HiBiT complementation luminescence; actives 8.7% (n = 1,300); AID 1963319; shares compounds with FLuc inh-1; Potency, µM (highest dose often 32.7 µM), most hits filed as activators;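 note: signal reports ligand binding via conformational change of the enzyme rather than luciferase catalysis; nearly all actives have a fitted effect of over 55% in size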
FLuc inh-2 – blocks firefly luciferase enzymatic activity. shares compounds with FLuc inh-1. purified FLuc-C-HiBiT enzyme, luciferin luminescence. Potency, µM (titrated, usually from 32.7 µM), hits mostly inhibitors. AID 1963320. actives 42% (n = 1,300); note: nearly all actives have a fitted effect of over 70% in size
Npr1 antag conf – confirmation of human Npr1 natriuretic peptide receptor antagonists | shares compounds with NPR1 antag | HEK293 hNpr1 cGMP GloSensor luminescence, ANP-stimulated | Potency, µM (titrated, usually from 57.6 µM), usual class: inhibitors | actives 76% (n = 1,400); calls by dose curve; note: nearly all actives have a fitted effect of over 70% in size
Npr2 selectivity – hNpr2 antagonism, selectivity versus Npr1; shares compounds with NPR1 antag; HEK293 hNpr2 GloSensor cGMP luminescence, CNP-stimulated; Potency, µM (top dose mostly 57.6 µM), most hits filed as inhibitors; actives 67% (n = 1,400); AID 1347046; calls by dose curve; note: nearly all actives have a fitted effect of over 70% in size
FLuc counter – counter-screen for Npr1 antagonists: firefly luciferase inhibitors. Potency, µM (titrated, usually from 57.6 µM), most hits filed as inhibitors. purified FLuc enzyme, luminescence, Km substrate. AID 1347047. actives 0.7% (n = 1,400). shares compounds with NPR1 antag; note: series mostly up to about 58 µM
GloSensor cGMP – counter-screen for Npr1 antagonists: GloSensor control cell line; HEK293 GloSensor cGMP, SNP-stimulated, luminescence; actives 69% (n = 1,400); shares compounds with NPR1 antag; Potency, µM (top dose mostly 57.6 µM), actives largely listed as inhibitors; calls by dose curve; note: nearly all actives have a fitted effect of over 70% in size
Numbers stand for hits. Unless noted, calls come from the whole dose curve; as a rule, active = well fitted curve in the direction sought with a large enough effect; inconclusive = small, poorly fitted or top-dose-only effect, or another doubt; inactive = no such curve, though single readings can be large; an effect the other way counts as inactive or inconclusive.

Screening O=C(c1cccs1)N1[C@H]2CC[C@@H]1c1cnc(-c3ccccc3)nc1C2 returned GPT2 inhibitor inactive, NIH3T3 tox inactive, NPR1 antag inconclusive, FLuc inh-1 inactive and HEK cytotox inconclusive.
`CC(C)(C)[C@]1(O)C[C@@H]2OC(=O)C[C@@]23C(=O)O[C@@H]2OC(=O)[C@@H](O)[C@]213` gave GPT2 inhibitor inactive.
For CCn1nccc1C(=O)N1[C@H]2CC[C@@H]1c1cnc(-c3ccc(F)cc3)nc1C2 the results were GPT2 inhibitor inactive, NIH3T3 tox inconclusive, NPR1 antag 6.3µM, FLuc inh-1 inactive, HEK cytotox inconclusive, Npr1 antag conf 11µM, Npr2 selectivity 12µM, FLuc counter inactive and GloSensor cGMP 11µM.
For Cc1ccccc1Cn1cccc(C(=O)Nc2nc3ccccc3s2)c1=O the results were FLuc SDR -ATP inconclusive, FLuc SDR ATP inconclusive and FLuc inh-2 0.88µM.
COc1cc2c(cc1OCc1ccccc1)NC(=O)C21CCN(c2ccccn2)CC1 was read as GPT2 inhibitor inactive, NIH3T3 tox inactive, NPR1 antag inconclusive, FLuc inh-1 inactive, HEK cytotox inconclusive, Npr1 antag conf inconclusive, Npr2 selectivity inconclusive, FLuc counter inactive and GloSensor cGMP inconclusive.
For COc1cc2c(cc1OCC1CC1)NC(=O)C21CCN(c2nc(C)cc(C)n2)CC1 the results were GPT2 inhibitor inactive, NIH3T3 tox inconclusive, NPR1 antag inactive, FLuc inh-1 inactive and HEK cytotox inconclusive.
Screening CC(C)(C)CC(=O)N1C[C@@H]2C[C@H](C1)c1ccc(NC(=O)Nc3cccc(F)c3)c(=O)n1C2 returned GPT2 inhibitor inconclusive, NIH3T3 tox inconclusive, NPR1 antag inactive, FLuc inh-1 14µM, HEK cytotox inconclusive, FLuc SDR -ATP inactive, FLuc SDR ATP inactive and FLuc inh-2 inactive.
Screening c1nc(N2C[C@@H](c3ccc4c(c3)OCO4)[C@@H]3[C@H]2C2CCN3CC2)c2[nH]cnc2n1 returned GPT2 inhibitor inactive, NIH3T3 tox inactive, NPR1 antag inactive, FLuc inh-1 inactive, HEK cytotox inactive, FLuc SDR -ATP inactive, FLuc SDR ATP inactive and FLuc inh-2 inactive.
Screening CCN1CCCCC12Cc1ccccc1CN(C(=O)Cc1ccc(OC)cc1)C2 (stereo not given) returned GPT2 inhibitor inactive, NIH3T3 tox inactive and HEK cytotox inactive.
O=C1NC[C@H]2CN(Cc3ccccc3)CCN12 was read as GPT2 inhibitor inactive, NIH3T3 tox inactive, NPR1 antag inactive, FLuc inh-1 inactive and HEK cytotox inactive.
COc1cc2c(cc1CCc1ccccc1)N(C(=O)COc1ccccc1)CC21CCN(C(C)=O)CC1 was read as GPT2 inhibitor inactive, NIH3T3 tox inconclusive, NPR1 antag inactive, FLuc inh-1 inactive and HEK cytotox inactive.
Cc1cc(-c2cc3c(cn2)CN(CC(C)C)CCN3)ccn1 was read as GPT2 inhibitor inactive, NIH3T3 tox inconclusive, NPR1 antag inactive, FLuc inh-1 4.5µM, HEK cytotox inconclusive, FLuc SDR -ATP inconclusive, FLuc SDR ATP inactive and FLuc inh-2 16µM.
Screening CC(C)CC(=O)N1[C@H]2CC[C@@H]1c1cnc(-c3ccc(F)cc3)nc1C2 returned GPT2 inhibitor inactive, NIH3T3 tox inconclusive, NPR1 antag 13µM, FLuc inh-1 inactive, HEK cytotox 20µM, Npr1 antag conf 24µM, Npr2 selectivity 24µM, FLuc counter inactive and GloSensor cGMP 19µM.
For CN(Cc1ccccc1)Cc1cn(C[C@H]2CC3CCN2C[C@@H]3C(=O)NC2CC2)nn1 (stereo not given in full) the results were GPT2 inhibitor inactive, NIH3T3 tox inactive, NPR1 antag inactive, FLuc inh-1 inactive and HEK cytotox inactive.
Cc1nc(-c2ccc(N(C)C)cc2)cc([C@H]2CN3CC[C@H]2C[C@@H]3COC(=O)NC(C)C)n1 was read as GPT2 inhibitor inactive, NIH3T3 tox inconclusive, NPR1 antag inactive, FLuc inh-1 inconclusive and HEK cytotox inconclusive.
For COc1ccc(-c2cc([C@H]3CN4CC[C@H]3C[C@@H]4CNS(=O)(=O)c3cc(OC)ccc3OC)n(C)n2)cc1 the results were GPT2 inhibitor inactive, NIH3T3 tox inactive, NPR1 antag inactive, FLuc inh-1 inactive and HEK cytotox inactive.
For O=C(C1CCCC1)N1[C@H]2CC[C@@H]1c1cnc(-c3ccc(F)cc3)nc1C2 the results were GPT2 inhibitor inactive, NIH3T3 tox inactive, NPR1 antag 10µM, FLuc inh-1 inactive, HEK cytotox 16µM, Npr1 antag conf 8.6µM, Npr2 selectivity 12µM, FLuc counter inactive and GloSensor cGMP 8.6µM.
For CC(C)C(=O)N1[C@H]2CC[C@@H]1c1cnc(-c3ccc(F)cc3)nc1C2 the results were GPT2 inhibitor inactive, NIH3T3 tox inactive, NPR1 antag 22µM, FLuc inh-1 inactive, HEK cytotox inconclusive, Npr1 antag conf 19µM, Npr2 selectivity 22µM, FLuc counter inactive and GloSensor cGMP 19µM.
Screening COc1cccc(Nc2cc3c(cn2)CN(C)CCN3)c1 returned GPT2 inhibitor inactive, NIH3T3 tox inconclusive, NPR1 antag inactive, FLuc inh-1 4.5µM, HEK cytotox inconclusive, FLuc SDR -ATP inactive, FLuc SDR ATP inactive and FLuc inh-2 23µM.
COc1cc2c(cc1Oc1ccccc1)NC(=O)C21CCN(Cc2cccc(O)c2)CC1 was read as GPT2 inhibitor inactive, NIH3T3 tox 22µM, NPR1 antag inconclusive, FLuc inh-1 inactive, HEK cytotox inconclusive, Npr1 antag conf 40µM, Npr2 selectivity inconclusive, FLuc counter inactive and GloSensor cGMP 31µM.

From PubChem BioAssay
